Experimental findings from PubChem BioAssay (NCATS) are described below.

Unmarked numbers belong to inactive results. Results filed as inconclusive are left out. The source made the active and inactive calls. Unless noted, calls come from the whole dose curve; as a rule, active = well fitted curve in either direction with a large enough effect (not every such curve was filed as active); inconclusive = small, poorly fitted or top-dose-only effect, or another doubt; inactive = flat fitted curve, though single readings scatter.

The target in assay [1] is Lysosomal acid glucosylceramidase (Homo sapiens) (UniProt P04062). Nature of the assay: Glucocerebrosidase-p2 (AID 348; in the data active = potency below about 10 µM; note: potency is the fitted concentration of half-maximal effect). Particulars: purified GBA, blue fluorogenic substrate, 40 min. The method, boiled down:
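Normal human glucocerebrosidase (0.2 nM) with blue fluorogenic substrate (80 uM final) in citrate/phosphate pH 5.9 with 10mM sodium taurocholate, 0.01% tween-20; 40 min RT, NaOH/glycine stop; fluorescence Ex 365/Em 440; AC50 from a titration from 0.6 nM upwards.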

Assay [2] is described as follows: AP1 Signaling Pathway (AID 357). Note: % is set by controls: 0 for no effect and ±100 for the full control effect. The note with it: ME-180 AP-1-bla reporter, EGF-induced, beta-lactamase ratio, 5 h; at 7.69 µM (top of the series) unless noted. In outline: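 Titration-series screen for positive or negative modulators of EC50 EGF-induced signaling in ME-180 cells carrying an AP-1-driven beta-lactamase reporter. After 5 hours at 37 degrees Celsius, CCF4 460nm/530nm emission ratio gave %Activity; AC50 values derived.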

Assay [3] has as its target Cytochrome P450 1A2 (Homo sapiens) (UniProt P05177). Kind of assay: p450-cyp1a2 (AID 410; calls by dose curve; note: potency is the fitted concentration of half-maximal effect;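 for activity change, negative = inhibition: -100% = full effect of reference inhibitor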). Particulars: recombinant CYP1A2, luciferin-ME demethylation, luminescence; series mostly up to 11.4 µM. In outline:
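20nM CYP1A2, 100uM Luciferin-ME (=Km), 100mM KPO4; cpd 10 min RT; +NADPH regen, 60 min RT; stop/detect 20 min; luminescence. Normalized to furafylline 57 uM = full inhibition.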

The nature of assay [4]: NFAT Signaling Pathway (AID 444).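 Note: carbachol stimulus at about its EC50 of 1 µM final; % is set by controls: 0 for no effect and ±100 for the full control effect.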 The note with it: Jurkat NFAT-bla M1, carbachol, beta-lactamase ratio, 5 h; at 7.69 µM (top of the series) unless noted. The method, boiled down: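 Read-out: CCF4 FRET ratio (460 nm/530 nm) after 1 h RT dye loading, used for %activity and AC50 from titration series. Cells: Jurkat NFAT-β-lactamase/M1 line, treated with compound plus 1 uM carbachol for 5 h, 37 °C.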

Assay [5] can be described thus: Stat Signaling Pathway (AID 446).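 Note: ME-180 cervical cancer cells given 40 pM IL-6 alongside compound; SIE-controlled beta-lactamase reporter measured as 460/530 nm FRET emission ratio; % is set by controls: 0 for no effect and ±100 for the full control effect.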 The note with it: ME-180 (cervical carcinoma) SIE beta-lactamase reporter, IL-6 stimulated, 5 h; at 7.69 µM (top of the series) unless noted. The method, boiled down:
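FRET read-out (405 nm excitation, 460/530 nm emission) of a beta-lactamase reporter under a STAT-inducible element in ME-180 cervical carcinoma cells. Cells with compound receive 40 pM IL-6 for 5 h. Values are normalised to AC90 stimulation and AC90 JAK-inhibitor controls.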

Assay [6] addresses Glucocorticoid receptor (Homo sapiens) (UniProt P04150). Nature of the assay: GR-GFP Redistribution (AID 450;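 active = compounds whose dose series gives a full or clear partial fitted curve of increased nuclear translocation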; note: potency is the fitted concentration of half-maximal effect). Particulars: U2OS GR-GFP nuclear translocation, laser cytometry, 2 h.
For assay [7] the target is unchanged. Nature of the assay: GR-EFC Redistribution (AID 451; calls by dose curve; note: potency is the fitted concentration of half-maximal effect). The note with it: CHO-K1 GR-EFC translocation, beta-gal luminescence, 2 h. The method, boiled down:
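Translocation of GR-ED fusion to nuclear EA restores b-gal, read by luminescence after 1 h room-temperature detection. Engineered CHO-K1 biosensor cells, 1,000/well, exposed 2 h at 37 C to titrations up to 46 uM final.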

The target of assay [8] is Mitogen-activated protein kinase 10 (Mus musculus) (UniProt Q61831). Nature of the assay: JNK3 AlphaScreen Assay (AID 530).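 Note: kinase came from lysate of stimulated human HepG2 cells; signal reports phosphorylation of biotinylated GST-cJun 1-79 at Ser73 with 10 µM ATP; % is set by controls: 0 for no effect and ±100 for the full control effect.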 The note with it: JNK3 lysate, c-Jun phosphorylation; series mostly up to 11.4 µM. The method, boiled down: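 Kinase buffer: 20 mM Tris-HCl pH 7.6, 10 mM MgCl2, 1 mM DTT, 0.1 mM Na3VO4, 0.01% Tween-20; ATP 10 uM. Substrate biotin-GST-cJun(1-79), enzyme from activated HepG2 lysates. Detection by Ser73 phospho-antibody AlphaScreen.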

The target in assay [9] is 3',5'-cyclic-AMP phosphodiesterase 4B (Homo sapiens) (UniProt Q07343). Nature of the assay: qHTS Assay for Inhibitors of PDE-IV (AID 607; active = well fitted activation curve with a large enough effect in the main read-out, with a control signal flat, not every such curve was filed as active; note: % of control where 0% means no effect). Particulars: HEK293 ACTOne CNG channel cells, membrane potential fluorescence; series mostly up to 22.9 µM. The method, boiled down:
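Cell-based read-out of cAMP via a modified cyclic nucleotide-gated channel and membrane potential dye (535/590 nm) in HEK293 cells expressing PDE4 endogenously. Compounds tested up to 22.9 uM final; 100 uM RO 20-1724 reference.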
In general terms: Quantitative high-throughput screening tests each substance at several concentrations.

3',5'-cyclic-AMP phosphodiesterase 4B (Homo sapiens), sequence (Q07343 whole entry, looked up): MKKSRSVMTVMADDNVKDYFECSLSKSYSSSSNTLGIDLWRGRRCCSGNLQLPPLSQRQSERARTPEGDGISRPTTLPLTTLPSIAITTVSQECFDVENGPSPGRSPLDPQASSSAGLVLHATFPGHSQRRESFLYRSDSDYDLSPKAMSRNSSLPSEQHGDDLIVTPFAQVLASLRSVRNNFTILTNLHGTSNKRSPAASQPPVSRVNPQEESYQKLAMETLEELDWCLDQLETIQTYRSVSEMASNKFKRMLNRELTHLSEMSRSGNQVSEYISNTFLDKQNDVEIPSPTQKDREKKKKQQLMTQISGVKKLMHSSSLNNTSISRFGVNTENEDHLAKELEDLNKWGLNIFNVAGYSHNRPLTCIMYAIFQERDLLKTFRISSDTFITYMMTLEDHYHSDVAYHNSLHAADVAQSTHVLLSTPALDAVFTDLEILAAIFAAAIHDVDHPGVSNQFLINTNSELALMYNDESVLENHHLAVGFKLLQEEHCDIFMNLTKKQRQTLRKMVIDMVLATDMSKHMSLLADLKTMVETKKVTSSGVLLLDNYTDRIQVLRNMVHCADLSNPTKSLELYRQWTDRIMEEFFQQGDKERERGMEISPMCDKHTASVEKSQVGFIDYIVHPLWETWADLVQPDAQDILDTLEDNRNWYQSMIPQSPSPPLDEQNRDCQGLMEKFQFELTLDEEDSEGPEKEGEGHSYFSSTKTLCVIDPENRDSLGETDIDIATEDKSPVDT
Lysosomal acid glucosylceramidase (Homo sapiens), sequence (P04062 whole entry, looked up): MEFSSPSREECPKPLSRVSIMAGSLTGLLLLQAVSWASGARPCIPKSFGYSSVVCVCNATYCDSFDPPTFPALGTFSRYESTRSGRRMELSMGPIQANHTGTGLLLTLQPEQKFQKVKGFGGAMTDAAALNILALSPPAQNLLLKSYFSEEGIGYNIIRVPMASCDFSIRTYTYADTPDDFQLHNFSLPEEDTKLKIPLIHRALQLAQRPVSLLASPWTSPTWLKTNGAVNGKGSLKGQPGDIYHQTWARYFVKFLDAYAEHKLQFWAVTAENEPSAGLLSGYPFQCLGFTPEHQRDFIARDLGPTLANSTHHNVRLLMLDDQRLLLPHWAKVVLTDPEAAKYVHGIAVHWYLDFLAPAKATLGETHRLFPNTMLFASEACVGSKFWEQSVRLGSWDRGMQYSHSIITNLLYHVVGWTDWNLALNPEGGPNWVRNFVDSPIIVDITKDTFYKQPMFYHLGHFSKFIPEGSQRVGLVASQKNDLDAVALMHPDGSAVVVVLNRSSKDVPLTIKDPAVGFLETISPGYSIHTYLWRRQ
Cytochrome P450 1A2 (Homo sapiens), sequence (P05177 whole entry, looked up): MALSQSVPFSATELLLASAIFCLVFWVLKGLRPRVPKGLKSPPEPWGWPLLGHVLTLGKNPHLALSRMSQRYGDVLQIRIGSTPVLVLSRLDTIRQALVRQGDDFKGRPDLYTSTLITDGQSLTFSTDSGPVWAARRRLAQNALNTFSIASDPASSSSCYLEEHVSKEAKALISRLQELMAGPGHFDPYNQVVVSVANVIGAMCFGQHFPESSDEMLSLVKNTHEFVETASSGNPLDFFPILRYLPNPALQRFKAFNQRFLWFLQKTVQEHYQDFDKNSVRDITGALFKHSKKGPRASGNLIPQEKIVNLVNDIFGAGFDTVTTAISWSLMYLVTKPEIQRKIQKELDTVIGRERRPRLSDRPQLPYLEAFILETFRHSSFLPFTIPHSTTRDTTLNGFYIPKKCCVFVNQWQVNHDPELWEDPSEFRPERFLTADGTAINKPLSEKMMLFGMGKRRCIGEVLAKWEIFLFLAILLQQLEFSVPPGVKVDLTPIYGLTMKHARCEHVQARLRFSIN
Glucocorticoid receptor (Homo sapiens), sequence (P04150 whole entry, looked up): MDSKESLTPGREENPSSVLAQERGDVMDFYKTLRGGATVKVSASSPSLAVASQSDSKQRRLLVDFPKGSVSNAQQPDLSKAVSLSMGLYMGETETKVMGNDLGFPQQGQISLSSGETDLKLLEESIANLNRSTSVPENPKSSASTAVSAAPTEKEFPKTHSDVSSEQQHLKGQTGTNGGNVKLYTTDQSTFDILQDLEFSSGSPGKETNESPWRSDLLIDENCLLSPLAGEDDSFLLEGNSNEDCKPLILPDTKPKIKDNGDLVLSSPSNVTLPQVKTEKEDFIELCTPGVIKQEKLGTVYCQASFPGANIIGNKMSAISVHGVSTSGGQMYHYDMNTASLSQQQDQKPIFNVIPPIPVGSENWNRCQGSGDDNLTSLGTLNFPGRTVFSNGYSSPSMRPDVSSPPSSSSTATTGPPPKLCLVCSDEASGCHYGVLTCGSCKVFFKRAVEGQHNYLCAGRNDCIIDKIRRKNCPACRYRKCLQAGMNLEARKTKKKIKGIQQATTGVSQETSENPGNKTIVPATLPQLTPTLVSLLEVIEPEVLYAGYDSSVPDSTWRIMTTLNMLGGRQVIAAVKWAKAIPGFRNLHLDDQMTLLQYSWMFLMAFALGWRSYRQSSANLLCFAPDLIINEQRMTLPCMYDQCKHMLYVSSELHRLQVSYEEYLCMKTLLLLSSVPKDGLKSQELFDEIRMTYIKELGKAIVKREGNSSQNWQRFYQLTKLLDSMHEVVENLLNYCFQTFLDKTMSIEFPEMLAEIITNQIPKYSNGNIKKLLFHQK

Take `CC(C)CN=C(N)N=C(N)N`: the Potency in assay [1] was greater than 11.4 µM; in [6] it was greater than 46 µM; in [7], greater than 9.22 µM. In addition, the activity change, negative = inhibition in [2] is 6.14%; in assay [4] it was 11.1%. The Potency entry in assay [3], in [8] and in [9] was “inactive” throughout. Also, the activity, negative = inhibition in assay [5] was 1.4%.
For `O=C1Nc2ccccc2C1=Nc1cccc2ncccc12`, the Potency in assay [1] was greater than 11.4 µM; in [3], 3.98 µM (active); in [6], greater than 46 µM; in assay [7], greater than 9.22 µM. Also, the activity change, negative = inhibition in [2] is 5.64%; in assay [4] it was -3.54%. Further, the activity, negative = inhibition in assay [5] is 2.41%. Further, the Potency result in assay [8] and in assay [9] was “inactive” throughout.
As for `O=C(O)c1c[nH]c2cc(OCc3ccccc3)ccc2c1=O`, the Potency in assay [1] is greater than 11.4 µM; in assay [6], greater than 46 µM; in assay [7] it was greater than 9.22 µM. For the same molecule, the figures for the activity change, negative = inhibition in assay [2] and in [4] were -8.18% and 5.14%, respectively. Further, the Potency entry in assay [3], in [8] and in assay [9] was “inactive” each time. Also, the activity, negative = inhibition in assay [5] is -8.65%.
As to `NC(N)=NC[C@@H]1CCCCCCN1`, the Potency in assay [1] is greater than 11.4 µM; in assay [6], greater than 46 µM; in assay [7], greater than 9.22 µM. The activity change, negative = inhibition is 2% in [2] and 4.87% in assay [4]. The Potency entry in assay [3], in assay [8] and in assay [9] was “inactive” throughout. In addition, the activity, negative = inhibition in assay [5] is -5.43%.
In the case of `NCCNc1ncnc2ccc(Cl)cc12`, the Potency was 11.7 µM in assay [1], 1 µM (active) in assay [3], greater than 46 µM in [6] and greater than 9.22 µM in [7]. Moreover, the results for the activity change, negative = inhibition in [2] and in assay [4] were 5.69% and -9.27%, respectively. In addition, the activity, negative = inhibition in assay [5] is -14.9%. The Potency entry in assay [8] and in assay [9] was “inactive” in each case.
For the molecule `C[N+](C)(C)[C@H](Cc1c[nH]c(=S)[nH]1)C(=O)O`, the Potency in assay [1] is greater than 11.4 µM; in [6], greater than 46 µM; in [7] it was greater than 9.22 µM. The activity change, negative = inhibition in assay [2] was 4.67%; in assay [4], -2.8%. In addition, the Potency entry in assay [3], in assay [8] and in assay [9] was “inactive” throughout. Moreover, the activity, negative = inhibition in assay [5] was 9.57%.
As to `NC(N)=N/N=C\c1ccc(O)c(C(=O)O)c1`, the figures for the Potency in assay [1], in [6] and in assay [7] were greater than 11.4 µM, greater than 46 µM and greater than 9.22 µM, respectively. The activity change, negative = inhibition is 12.8% in [2], -11.9% [at 2.29 µM] in assay [3] and 14.8% in [4]. Moreover, the activity, negative = inhibition in assay [5] is -1.78%. Moreover, the Potency entry in assay [8] and in assay [9] was “inactive” each time.
Consider `N#C[C@H]1CN[C@H](N)N[C@@H]1N`, for which the Potency in assay [1] was greater than 11.4 µM; in [6], greater than 46 µM; in assay [7], greater than 9.22 µM. The values for the activity change, negative = inhibition in assay [2], in [3] and in assay [4] were 2.11%, -11.6% [at 2.29 µM] and 6.86%, respectively. In addition, the activity, negative = inhibition in [5] was 13.9%. Besides, the Potency result in assay [8] and in assay [9] was “inactive” in each case.
Turning to `CC[C@](N)(C(=O)O)C(C)C`, the Potency was greater than 11.4 µM in assay [1], greater than 46 µM in assay [6] and greater than 9.22 µM in [7]. Also, the activity change, negative = inhibition in assay [2] is 6.23%; in [4] it was -9.09%. Further, the Potency result in assay [3], in [8] and in [9] was “inactive” each time. Moreover, the activity, negative = inhibition in [5] is -6.84%.
As for `Cn1c(=O)c2c(ncn2CN2CCN(Cn3cnc4c3c(=O)n(C)c(=O)n4C)CC2)n(C)c1=O`, the Potency in [1] was greater than 11.4 µM; in assay [6], greater than 46 µM; in assay [7], greater than 9.22 µM. Further, the activity change, negative = inhibition in assay [2] was -1.04%; in assay [3] it was -18.2% [at 2.29 µM]; in [4], 7.2%. For the same molecule, the activity, negative = inhibition in assay [5] is 2.15%. The Potency result in assay [8] and in assay [9] was “inactive” in each case.
On to `Nc1nc2c(c(=O)[nH]1)CN(c1ccc(S(N)(=O)=O)cc1)CN2`, for which the Potency in [1] is greater than 11.4 µM; in [6] it was greater than 46 µM; in assay [7], greater than 9.22 µM. For the same molecule, the values for the activity change, negative = inhibition in assay [2], in assay [3] and in assay [4] were -2.56%, 8.8% [at 2.29 µM] and 12%, respectively. The activity, negative = inhibition in assay [5] was 1.71%. Also, the Potency result in assay [8] and in assay [9] was “inactive” in each case.
Consider `Cc1nc(CN2CCCCC2)c(O)c(=O)[nH]1`, for which the Potency in [1] was greater than 11.4 µM; in [6], greater than 46 µM; in [7] it was greater than 9.22 µM. The activity change, negative = inhibition is -7.91% in [2] and 12.6% in [4]. Moreover, the Potency entry in [3], in [8] and in assay [9] was “inactive” throughout. In [5], the activity, negative = inhibition was -9.62%.
Take `CC(=NC1CCCCC1)c1ccccc1O`: the Potency in assay [1] was greater than 11.4 µM; in [6] it was greater than 46 µM; in assay [7] it was greater than 9.22 µM. Also, the values for the activity change, negative = inhibition in assay [2] and in [4] were 6.06% and 16.7%, respectively. The Potency result in assay [3], in assay [8] and in [9] was “inactive” in each case. Also, the activity, negative = inhibition in assay [5] was 11%.
As to `O=C(O)[C@@H]1[C@@H](C(=O)Nc2ccccc2)[C@@H]2C=C[C@@H]1O2`, the results for the Potency in [1], in [6] and in assay [7] were greater than 11.4 µM, greater than 46 µM and greater than 9.22 µM, respectively. Besides, the activity change, negative = inhibition was 3.5% in [2], -18.1% [at 2.29 µM] in [3] and 8.21% in assay [4]. Besides, the activity, negative = inhibition in assay [5] was -5.22%. Moreover, the Potency entry in assay [8] and in assay [9] was “inactive” each time.
As for `O=C(O)c1c(-c2c3ccc(=O)cc-3oc3cc(O)ccc23)cc2ccccc2c1-c1ccccc1`, the Potency in assay [1] is greater than 11.4 µM; in assay [6] it was greater than 46 µM; in assay [7], greater than 9.22 µM. Also, the results for the activity change, negative = inhibition in [2], in [3] and in [4] were 8.03%, -17.6% [at 2.29 µM] and 2.16%, respectively. In addition, the activity, negative = inhibition in [5] was 3.5%. In addition, the Potency result in assay [8] and in assay [9] was “inactive” throughout.
